Mdm2 MdmX PPI: inhibitors of human Mdm2-MdmX association, primary screen, cell-based, luminescence, split luciferase, SaOS-2, uHTS; SaOS-2 split-luciferase Mdm2/MdmX complementation; inhibition, % at 8 µM; actives 3% (n = 330,000); AID 485346, 2010;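 active = inhibition of at least 50% at 8 µM in the primary screen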
Target sequence (O15151 whole entry, looked up): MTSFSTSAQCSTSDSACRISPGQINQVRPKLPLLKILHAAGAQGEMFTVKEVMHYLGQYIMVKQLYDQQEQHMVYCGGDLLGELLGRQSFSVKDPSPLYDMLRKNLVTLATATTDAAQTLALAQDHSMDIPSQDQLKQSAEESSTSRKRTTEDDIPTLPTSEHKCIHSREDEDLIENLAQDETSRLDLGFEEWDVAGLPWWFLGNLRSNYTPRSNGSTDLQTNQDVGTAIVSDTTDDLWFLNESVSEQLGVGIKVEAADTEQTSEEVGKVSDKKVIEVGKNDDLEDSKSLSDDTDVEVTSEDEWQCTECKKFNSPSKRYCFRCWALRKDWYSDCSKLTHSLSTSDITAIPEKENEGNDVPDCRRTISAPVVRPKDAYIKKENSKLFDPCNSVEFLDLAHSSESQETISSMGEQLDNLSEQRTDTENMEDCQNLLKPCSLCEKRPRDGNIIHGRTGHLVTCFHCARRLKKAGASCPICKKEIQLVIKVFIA
Target sequence (Q00987 whole entry, looked up): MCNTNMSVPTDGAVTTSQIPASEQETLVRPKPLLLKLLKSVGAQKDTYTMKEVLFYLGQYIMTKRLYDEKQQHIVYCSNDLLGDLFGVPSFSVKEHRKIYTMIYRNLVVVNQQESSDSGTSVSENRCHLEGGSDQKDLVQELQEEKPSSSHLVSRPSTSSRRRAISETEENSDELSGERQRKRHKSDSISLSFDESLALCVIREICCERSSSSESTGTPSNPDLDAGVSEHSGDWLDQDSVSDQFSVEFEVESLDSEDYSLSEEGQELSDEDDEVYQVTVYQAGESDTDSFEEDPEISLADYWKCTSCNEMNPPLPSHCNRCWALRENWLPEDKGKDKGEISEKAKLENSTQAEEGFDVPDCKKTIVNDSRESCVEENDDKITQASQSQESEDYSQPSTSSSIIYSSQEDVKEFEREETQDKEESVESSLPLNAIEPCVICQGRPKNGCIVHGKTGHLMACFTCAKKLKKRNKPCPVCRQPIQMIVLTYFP
Gli-Sufu antag: Gli-Sufu pathway antagonists, primary screen, luciferase luminescence, Sufu-KO-LIGHT cells, uHTS. Sufu-KO-LIGHT fibroblasts, Gli luciferase reporter luminescence. inhibition, % at 5 µM. actives 0.74% (n = 340,000). AID 588413, 2011;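 active = inhibition above about 55%, limit read from the data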;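 note: 0% = DMSO-treated cells and 100% = wells with medium but no cells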
697 NFkB inh: inhibitors of PMA/ionomycin-induced NF-kB reporter, 697 cells, primary screen, B-cell NF-kB inhibitor project, cell-based, luminescence, uHTS. inhibition, % at 4 µM. AID 435022, 2010. 697 B-cell NF-kB luciferase reporter, 16 h. actives 0.33% (n = 330,000); in the data active = inhibition above about 35%
Shn3 inh set2: reduction of Shn3 3'UTR firefly luciferase signal, primary screen, Schnurri-3 inhibitor project, cell-based, Clone20 osteoblasts, set 2. inhibition, % at 12.5 µM. Clone20 osteoblast Shn3 3'UTR firefly luciferase, 24 h. actives 0.52% (n = 360,000);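 active = mean inhibition of at least 75% with every replicate also reaching 75%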;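 note: 0% = median of neutral control wells and 100% = pilot-screen positive control compound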
Jurkat NFkB inh: inhibitors of induced NF-kB luciferase reporter, primary screen, TCR NF-kB activation inhibitor project, cell-based, luminescence, uHTS; Jurkat, PMA/ionomycin-induced NF-kB luciferase reporter; inhibition, % at 4 µM; actives 0.53% (n = 330,000); AID 435003, 2010; in the data active = inhibition above about 50%
Mdm2-MdmX conf: Mdm2-MdmX complex disruptors, retested hits, confirmation, luminescence, single concentration; shares compounds with Mdm2 MdmX PPI; Mdm2-MdmX binding, luminescent assay; inhibition, % at 8 µM; actives 55% (n = 10,000); AID 489028, 2010; in the data active = inhibition above about 40%
FLuc counter: full-length luciferase signal inhibition, confirmation, counter-screen for Mdm2/MdmX interaction inhibitor project, cell-based, single concentration, SaOS-2; shares compounds with Mdm2 MdmX PPI; SaOS-2 full-length luciferase counterscreen, luminescence; inhibition, % at 8 µM; actives 77% (n = 6,200); AID 504607, 2011;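 active = mean inhibition at 8 µM reaching about 37%, which flags the compound as non-specific, limit read from the data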;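 note: p53-null SaOS-2 cells with luciferase driven by a doxycycline-inducible promoter; compound on cells about two nights before reading with doxycycline added after day one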
The depositor's hits bear a star; nt = no result given. Most compounds without a hit are left out; they make up all but 3.8% or so of the library.

SMILES	Mdm2 MdmX PPI	Gli-Sufu antag	697 NFkB inh	Shn3 inh set2	Jurkat NFkB inh	Mdm2-MdmX conf	others
CCOC(=O)N1CCC(NC(=O)CS(=O)(=O)Cc2nc(-c3cccc(Cl)c3)oc2C)CC1	11.2	2.8	-16.7	12.0	2.6	nt
Oc1c(C(Nc2nc3ccccc3s2)c2ccco2)ccc2cccnc12 (centres undefined)	60.5*	43.1	-132.7	75.4	-4.9	85.3*	FLuc counter=42.0*
CC1=NNC(=O)C1CCC(=O)N/N=C/C(Br)=C/c1ccccc1 (centres undefined)	-26.1	-28.0	13.2	2.9	2.6	nt
CC(=O)Nc1ccc(Cc2ccc3[nH]c(=O)cc(C)c3c2)cc1	68.4*	nt	-35.5	nt	-41.9	41.1*	FLuc counter=68.7*
COc1ccccc1C(=O)Nc1cccc2cccnc12	-18.6	-19.9	-34.2	-62.6	-39.8	nt
CCOC(=O)/C=c1/s/c(=C/c2ccc3cc(OC)ccc3c2)c(=O)n1CC(=O)NCc1ccc2c(c1)OCO2	nt	1.7	nt	30.6	nt	nt
CCCCN(c1ccccc1)c1ncnc(N)c1[N+](=O)[O-]	54.6*	-16.0	13.7	-14.5	19.0	83.2*	FLuc counter=51.7*
FC(F)Sc1ccc(NC(=S)NCC2CCCCC2)cc1	65.2*	-12.9	-18.7	-8.2	-18.0	-4.3
N=c1ccn(Cc2ccc(F)cc2)cc1	11.1	-0.4	-13.7	14.8	-5.9	nt
O=C(NC1CC1)c1cccc2c1C(=O)c1ccc(N3CCC(Cc4ccccc4)CC3)cc1S2(=O)=O	16.5	21.7	-62.5	44.0	10.4	nt
O=C(Nc1ccc(Cl)cn1)c1cccc2ccccc12	51.5*	11.1	-55.9	-7.8	43.4	41.5*	FLuc counter=71.3*
CCc1ccc(Oc2ncnc(N)c2[N+](=O)[O-])cc1	12.6	-20.2	-2.2	3.0	-0.1	nt
Cc1cc(NCCCN2CCOCC2)n2ncc(-c3ccc(Cl)cc3)c2n1	65.1*	-53.1	-87.0	-6.5	-103.8	62.3*	FLuc counter=69.2*
O=C1/C(=C/c2cccs2)SC(=S)N1c1cccc(O)c1	-20.0	1.3	-15.5	-22.8	-14.4	nt
O=C(/C=C\NCC(=O)c1ccccc1)c1ccc(F)cc1	1.2	-4.9	1.9	-17.4	-9.5	nt
COc1ccc(N2CCN(CCNC(=O)c3ccc4c(c3)[nH]c(=S)n3c5ccccc5nc43)CC2)cc1	87.4*	11.2	27.8	-8.1	8.7	76.5*	FLuc counter=55.1*
CCCCN(C(=O)CN1CCOCC1)c1c(N)n(CC(C)C)c(=O)[nH]c1=O	-1.3	-9.4	3.7	4.0	6.8	nt
CN(CC(=O)Nc1ccc(Cl)c(C(F)(F)F)c1)C(=O)CCc1nc2ccccc2c(=O)[nH]1	53.7*	-1.8	-10.7	2.7	-19.4	24.1
Cc1cccc2sc(N(CCN3CCOCC3)C(=O)CCS(=O)(=O)c3ccccc3)nc12	69.1*	8.4	-11.1	-11.8	1.0	46.0*	FLuc counter=67.5*
CC1CCC(C(C)C)C(OC(=O)C[n+]2cc(-c3ccc(Cl)cc3)n3c2CCC3)C1 (centres undefined)	23.7	13.9	-26.1	15.8	-17.4	nt
COc1ccccc1CNC(=O)COC(=O)c1ccccc1-c1ccccc1	4.4	1.2	-14.9	9.2	5.7	nt
Nn1c(SCC(=O)Nc2ccc(N3CCOCC3)cc2)nnc1-c1ccccc1F	-1.6	-13.4	-19.4	-47.0	-11.9	nt
CCc1cccc2c(C(=O)CN3C(=O)N(C)C4(CCCCC4)C3=O)c[nH]c12	52.5*	1.9	-28.1	43.8	22.0	23.6
CCO/C(=C/c1sc2ccc(OC)cc2[n+]1CCCS(=O)(=O)[O-])CC	-5.1	10.6	9.8	-14.2	-6.1	nt
COC(=O)N1C(=O)[C@](c2ccccc2)(C(C)C)N1C(=O)OC	34.7	-2.3	11.7	-0.8	16.0	nt
SMILES	Mdm2 MdmX PPI	Gli-Sufu antag	697 NFkB inh	Shn3 inh set2	Jurkat NFkB inh	Mdm2-MdmX conf	others
COc1ccc(Cl)cc1CN1C(=O)C(Cc2ccccc2)ON=C1C (centres undefined)	nt	nt	nt	19.5	nt	nt
COc1cccc(NC(=S)N(CCCN2CCCC2)Cc2cccn2Cc2ccc(Cl)cc2)c1	56.4*	-4.9	20.8	-10.3	-4.0	23.1
CCn1c(=O)cc(SCC(=O)N2CCN(c3ccccn3)CC2)c2ccccc21	nt	26.8	nt	-11.7	nt	nt
CCC(C)c1ccc2oc(-c3ccc(NC(=O)Cn4cnc5c(=O)n(C)c(=O)n(C)c54)cc3)nc2c1 (centres undefined)	50.4*	-4.1	-42.7	-62.8	-41.1	61.2*	FLuc counter=146.9*
Cn1c(=O)oc2cc(S(=O)(=O)N3CCCC(C(=O)Nc4ccccn4)C3)ccc21 (centres undefined)	18.1	3.6	7.6	1.5	18.1	nt
O=S(=O)(NC1Cc2ccccc2C1)c1ccccc1	nt	nt	nt	-10.3	nt	nt
Cc1ccc(NC(=O)C2=CC(c3cccs3)=NS(=O)(=O)N2C)cc1	52.5*	-5.3	4.0	-10.8	-6.4	12.2
Cc1ccc(N(CC(O)CN2CCOCC2)S(=O)(=O)c2ccc([N+](=O)[O-])cc2)cc1 (centres undefined)	5.1	-24.8	-6.2	1.1	23.2	nt
Cc1ccccc1NC(=O)N(O)C1(C#N)CCCCC1	nt	-22.1	nt	-5.4	nt	nt
Cc1ccc(CN(C)C(=O)COc2ccc(S(=O)(=O)N3CCCC3)cc2[N+](=O)[O-])c(C)c1	15.7	-2.0	17.8	-6.3	12.8	nt
CCOC(=O)[C@H]1[C@H]2COc3ccc(Br)cc3[C@@H]2N2C(=O)c3ccc(Cl)cc3NC(=O)[C@@]12C	54.4*	21.3	30.1	17.5	2.6	34.2
O=C(c1cc(COc2ccc3ncccc3c2)on1)N1CCC(O)CC1	1.4	27.2	-17.5	47.7	11.9	nt
N#Cc1ccc(-c2cccnc2)nc1SCC(=O)Nc1sc2c(c1C#N)CCC2	9.9	12.7	-10.5	7.9	5.7	nt
Cc1ccccc1NC(=O)c1cccc(C(=O)Nc2ccccc2C)n1	-2.2	8.9	15.2	13.2	3.0	nt
Cn1nc(C(F)(F)F)c(/C=N/OC(=O)c2ccccc2)c1Sc1ccc(Cl)cc1	51.0*	-15.4	2.0	1.9	0.3	6.5
CCOC(=O)N1C(=O)[C@@](c2ccc(Cl)cc2)(C(C)C)N1C(=O)OCC	88.3*	2.1	1.4	8.2	-3.3	62.2*	FLuc counter=33.2
